# Coupling enz – inhibits coupling enzyme system, counter-screen for aldolase hits; coupling enzyme system counterscreen, AmpLite Red fluorescence; actives 0.67% (n = 290,000); activity change, negative = inhibition, % at 58.2 µM, hits read low; in the data active = activity change below about -30%
#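 Coupling enzymes only (glyceraldehyde-3-phosphate) + compound, at 57.5 uM final, 10 min RT; add substrate/coupling/AmpLite Red mix, 20 min RT; fluorescence ex 525/em 598 nm. Actives flag coupling-system interference.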
# Tau fluor cs – counter-screen for tau fibril formation inhibitors | Potency, µM (titrated, usually from 57.7 µM), for inactives: top-dose activity change, negative = decrease | actives 0.93% (n = 280,000) | tau K18 P301L Alexa594 fluorescence, heparin fibrillization; note: potency is the fitted concentration of half-maximal effect; nearly all actives have a fitted effect of over 55% in size
#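 Human tau K18 P301L (15 uM unlabeled, 0.24 uM Alexa 594-labeled) in 100 mM sodium acetate pH 7 with 20 uM heparin, 6 hr at 37 C. ThT 30 uM added, 1 hr ambient; Alexa 594 FP and total fluorescence read at 555/632 nm.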
# Tau FP inhib – blocks human tau fibril formation measured by polarization; K18 P301L tau heparin fibrillization, Alexa594 FP, 6 h; Potency, µM (highest dose often 57.7 µM), inactives show at the highest dose activity, negative = inhibition, hits mostly inhibitors; actives 0.39% (n = 280,000); AID 1468; note: potency is the fitted concentration of half-maximal effect; nearly all actives have a fitted effect of over 55% in size
# Target sequence (P10636 561-689 P618L limits assumed): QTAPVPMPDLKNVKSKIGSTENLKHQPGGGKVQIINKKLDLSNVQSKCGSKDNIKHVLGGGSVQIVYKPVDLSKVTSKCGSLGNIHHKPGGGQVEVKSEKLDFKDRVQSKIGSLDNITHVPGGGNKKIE
#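 Human K18 P301L fragment (15 uM unlabeled plus 0.24 uM Alexa 594-labeled) in 100 mM sodium acetate pH 7 with compound, aggregation induced by 20 uM heparin for 6 hr at 37 C. ThT (30 uM) added for 1 hr, then Alexa 594 FP read.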
# Tau ThT inhib – blocks human tau fibril formation measured by thioflavin T; P10636; recombinant tau K18 P301L, heparin-induced fibrillization, ThT fluorescence; Potency, µM (top dose mostly 57.4 µM), for inactives: top-dose activity, negative = inhibition, most hits filed as inhibitors; actives 2.1% (n = 270,000); note: potency is the fitted concentration of half-maximal effect; nearly all actives have a fitted effect of over 55% in size
#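 Using a mix of unlabeled (15 uM) and Alexa 594-labeled (0.24 uM) tau K18 P301L, heparin-triggered fibrillization over 6 hr at 37 C was scored by ThT fluorescence.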
# Starred values were filed as active, the others as inactive; ? = inconclusive; nt = no result given; ! = not confirmed by another sample; [ ] = remark or other dose. A selection: hits, their analogues and other compounds. The true share with any hit is near 2.7%. Unless noted, calls come from the whole dose curve; as a rule, active = well fitted curve in the direction sought with a large enough effect; inconclusive = small, poorly fitted or top-dose-only effect, or another doubt; inactive = no such curve, though single readings can be large; an effect the other way counts as inactive or inconclusive. % is set by controls: 0 for no effect and ±100 for the full control effect.
SMILES,Coupling enz,Tau fluor cs,Tau FP inhib,Tau ThT inhib
NC(=O)c1ccc(Oc2cccc3cccnc23)c([N+](=O)[O-])c1,-6,-27%,13%,?
c1ccc2c(c1)c1c3n2CCNC3CCC1 (configuration not stated),-50*,6%,10%,0%
Cc1cccc(C(=O)NNc2ncnc3c2cnn3-c2ccc(C)c(Cl)c2)c1,nt,2%,-11%,17%
Cc1cccc(NC(=O)c2sc3nc(N)c(C#N)cc3c2N)c1,-6,?,?,?
Nc1nc(N)c(S(=O)(=O)c2ccccc2)c(Nc2ccccc2)n1,nt,-26%,?,9%
CCOc1ccc(CCNC(=O)c2cccc(-n3c(C)nc4cccnc43)c2)cc1,nt,0%,2%,1%
COC(=O)C1=CO[C@@H](C)[C@@H]2CN3CCc4c([nH]c5ccccc45)[C@@H]3C[C@H]12,-31*,nt,nt,nt
CCOC(=O)c1ccc(NC(=O)CC2C(=O)N(c3ccccc3)C(=O)N2Cc2ccc(C)cc2)cc1 (configuration not stated),nt,?,?,-3%
N#Cc1cc2c(N)c(C(=O)Nc3ccccc3)sc2nc1N,3,?,16%,7.9µM*
O=C(Nc1cccc(C(=O)N2CCN(c3ccc(F)cc3)CC2)c1)c1nsc2ccccc12,nt,-27%,3%,-10%
CCN(CC)CCCNC(=O)c1nn(C)c2c1CSc1ccccc1-2,nt,25µM*[quencher],?,?
CC1CCN(S(=O)(=O)c2nnc(NC(=O)c3ccc(C(C)C)cc3)s2)CC1,nt,?,?,2.8µM*
Cc1cc(O)c(/C=N/Nc2ccc(F)cc2)c(=O)o1,2,-10%,-6%,-17%
Cc1cccc(CS(=O)(=O)c2ncc(Cl)c(C(=O)NCc3ccccc3)n2)c1,nt,1%,4%,5%
CC(=O)c1ccc(N2CCN(c3ccc(S(=O)(=O)NCCCN(C)C)cc3[N+](=O)[O-])CC2)cc1,0,-9%,4%,10µM*
Cc1nc(N=Nc2cc(S(=O)(=O)O)c3cc([N+](=O)[O-])cc(S(=O)(=O)O)c3c2)c(COP(=O)(O)O)c(C=O)c1O,0,14µM*[quencher],20µM*,8.9µM*
C/C(=N\Nc1ccc(S(N)(=O)=O)cc1[N+](=O)[O-])c1ccc2c(c1)OCO2,2,?,-1%,3.5µM*
CCCCC1=CC2=CC(=O)C(C)(OC(=O)CC)C(=O)C2=CN1C1CCCC1 (configuration not stated),-33*!,-5%[11.6 µM],2%[11.6 µM],-7%[11.5 µM]
CC(C)COC(=O)c1cccc2c1-c1ccccc1/C2=N\O,1,-29%,28µM*,-5%
O=C(O)c1ccc(Cl)c(S(=O)(=O)Nc2ccc3cn[nH]c3c2)c1,-71*,-6%,1%,-16%
C=CC1=C2C=C(C3CC3)N(Cc3ccccc3)C=C2C(=O)C(C)(OC(=O)c2ccco2)C1=O (configuration not stated),-36*,-3%[11.6 µM],6%[11.6 µM],-13%[11.5 µM]
Cc1cc(NCc2ccccc2)nc(-c2ccccc2O)n1,-1,13µM*[quencher],?,?
COc1cc(C2N3CC4(C)CN2CC(C)(C3)C4)ccc1O (configuration not stated),4,10%,7%,5%
NC(=O)N1c2ccccc2C=Cc2ccccc21,2,-18%,2%,-15%
CO/N=C/c1ccc(Sc2ccccc2N)c([N+](=O)[O-])c1,-2,28µM*[quencher],5%,?
SMILES,Coupling enz,Tau fluor cs,Tau FP inhib,Tau ThT inhib
C/C(=N\Nc1cccc2cccnc12)c1ccc[nH]1,-2,?,14%,4.5µM*
Cc1cccc(/C=C/C(=O)c2cc(Br)ccc(=O)c2O)c1,0,?,?,14µM*
CCSC1=N/C(=C\c2ccc(C(=O)O)cc2)C(=O)S1,2,-3%,-9%,-10%
CCOC(=O)Cc1ccc(NC(=O)NC(C)c2c(-n3cccc3)sc(C)c2C)cc1 (configuration not stated),nt,?,?,-5%
CCC1CN(C(=O)N2CCC(C(=O)N3CCN(c4ccc(F)cc4)CC3)CC2)c2ccccc2O1 (configuration not stated),nt,2.5µM*[quencher],-2%,10%
O=C(O)c1cccc(Cn2c(Cl)c(/C=N/NC(=O)c3ccccc3Cl)sc2=O)c1,11,-14%,3%,?
Cc1cccc(C(=O)Nc2nnc(SCc3cc(=O)n4cccc(C)c4n3)s2)c1,nt,5%,1%,4%
O=C(CN1C(=O)COc2ccc(Cl)cc21)Nc1ccc(F)cc1,nt,-24%,-15%,-4%
Cc1cccc(N2C(=O)C(Cl)=C(Nc3c(C)n(C)n(-c4ccccc4)c3=O)C2=O)c1C,-1,-17%,?,?
